# Assay results taken from PubChem BioAssay.
# Some of the results follow. Unmarked numbers belong to inactive results. Activity calls are given as the source filed them.
# Target: Potassium voltage-gated channel subfamily KQT member 2 (Rattus norvegicus) (UniProt O88943)
# Assay: rat KCNQ2 channel potentiators, confirmation, cell-based, CHO, FluxOR thallium flux, duplicate (AID 2287);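 note: peak minus minimum thallium fluorescence divided by baseline after K/Tl stimulus; 0% = vehicle mean plus 3 SD and 100% = vehicle minus unstimulated blank difference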
# Conditions: CHO-KCNQ2 cells, FluxOR thallium flux fluorescence; at 10 µM; hits give high values
# Chain of Potassium voltage-gated channel subfamily KQT member 2 (Rattus norvegicus) (O88943 whole entry, looked up): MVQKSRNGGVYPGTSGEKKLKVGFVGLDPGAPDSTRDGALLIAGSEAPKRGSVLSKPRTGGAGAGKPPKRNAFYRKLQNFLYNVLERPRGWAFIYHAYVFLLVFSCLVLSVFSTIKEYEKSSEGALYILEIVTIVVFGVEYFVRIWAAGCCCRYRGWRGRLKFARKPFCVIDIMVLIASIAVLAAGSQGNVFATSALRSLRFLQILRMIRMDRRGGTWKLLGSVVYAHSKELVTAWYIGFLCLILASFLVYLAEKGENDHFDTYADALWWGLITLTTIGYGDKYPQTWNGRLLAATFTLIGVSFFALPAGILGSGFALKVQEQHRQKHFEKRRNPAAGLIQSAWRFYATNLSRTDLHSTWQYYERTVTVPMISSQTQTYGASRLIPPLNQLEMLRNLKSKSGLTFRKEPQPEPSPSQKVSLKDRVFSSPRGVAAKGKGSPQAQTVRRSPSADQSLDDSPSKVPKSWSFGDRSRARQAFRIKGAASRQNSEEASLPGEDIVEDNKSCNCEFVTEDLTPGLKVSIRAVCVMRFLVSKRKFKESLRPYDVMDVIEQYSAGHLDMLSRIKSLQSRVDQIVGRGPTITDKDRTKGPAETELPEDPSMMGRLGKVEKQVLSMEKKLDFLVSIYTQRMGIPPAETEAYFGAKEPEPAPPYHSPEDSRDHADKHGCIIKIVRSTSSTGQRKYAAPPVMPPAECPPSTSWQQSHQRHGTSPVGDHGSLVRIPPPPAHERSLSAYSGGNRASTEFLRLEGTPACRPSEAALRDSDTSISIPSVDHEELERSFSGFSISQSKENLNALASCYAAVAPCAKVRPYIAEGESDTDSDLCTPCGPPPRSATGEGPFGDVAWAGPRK
row,SMILES,"potentiation, less the hit threshold"
1,Cc1[nH]n(-c2cccc(Cl)c2)c(=O)c1/C=N/n1c(C)nc2ccccc2c1=O,1.8% (active)
2,O=C(NCc1ccc2c(c1)OCO2)C12CC3CC(CC(C3)C1)C2,73.5% (active)
3,Cc1ccc(CS(=O)(=O)c2ncc(Cl)c(C(=O)Nc3nnc(C)s3)n2)cc1,-85.4%
4,CCn1c(O)c(N=NC2=NC(=O)CS2)c2cc(C)ccc21,0.3% (active)
5,Cc1cccc(NC(=O)CSC(N)=O)c1C,56.1% (active)
6,O=C(NCc1ccc2c(c1)OCO2)c1ccc(Cl)s1,16.7% (active)
7,Cc1ccc(NC(=O)C2CC2c2ccccc2)cc1 (centres undefined),26.2% (active)
8,N#Cc1c(-c2ccccc2)nc(SCc2cccc(C(F)(F)F)c2)[nH]c1=O,6% (active)
9,CCn1c2ccccc2c2cc(NC(=O)CNC)ccc21,1.9% (active)
10,CCOC(=O)c1c(NC(=S)NC)sc2c1CCCC2,16.6% (active)
11,Cc1cccc(NC(=O)c2nc(S(=O)(=O)Cc3ccccc3)ncc2Cl)c1,4% (active)
12,CC(NC(=O)Nc1ccccc1)c1ccccc1 (centres undefined),22.8% (active)
13,Cc1ccc(/C=N/NC(=O)c2cc3ccccc3cc2O)o1,69% (active)
14,CSc1nnc(NC(=O)c2nc(S(=O)(=O)Cc3ccc(C)cc3)ncc2Cl)s1,67.6% (active)
15,CC1=C/C(=N\OS(=O)(=O)c2ccccc2)C=CC1=O,0.8% (active)
16,O=C(Nc1ccc(Oc2ccccc2)cc1)c1ccco1,37.7% (active)

row,SMILES,"potentiation, less the hit threshold"
1,C/C(=N\NC(=O)c1ccoc1C)c1ccccc1O,52.9% (active)
2,CCc1ccc(NC(=O)C(=O)NNC(=O)c2cccs2)cc1,26.8% (active)
3,COc1cccc(NC(=O)C2C(c3ccccc3)C2(Cl)Cl)c1 (centres undefined),7% (active)
4,CS(=O)(=O)c1sc(C(=O)NC(=S)Nc2ccc(OC(F)(F)F)cc2)c2c1C=CCC2,-3.3%
5,CCOC(=O)c1sc(=S)n2c1[nH]c(=O)c1ccc(C(=O)OC)cc12,26.7% (active)
6,CCCc1nc2sc3c(c2c(=O)n1NC(=O)CCCl)CCCC3,69.9% (active)
7,CCn1c(=S)[nH]c2sc3c(c2c1=O)CCCCC3,43.5% (active)
8,S=C(NCc1ccc(Cl)cc1)NC12CC3CC(CC(C3)C1)C2,9% (active)
9,COc1ccc(NC(=O)/C(Cl)=C(/Cl)S(=O)Cc2ccc(C)cc2)cn1 (centres undefined),0.8% (active)
10,CCC1(C)Cc2c(sc3nnn(CC(=O)Nc4ccc(Cl)cc4)c(=O)c23)CO1 (centres undefined),2.2% (active)
11,FC(F)(F)c1cccc(NC(=S)Nc2cccc(Cl)c2)c1,-4.8%
12,COc1ccc(C(=O)Nc2ncc3c(n2)-c2ccccc2CC3)cc1,-1%
13,CC(NC(=O)Nc1cccc([N+](=O)[O-])c1)c1ccc2c(c1)OCO2 (centres undefined),30.7% (active)
14,Oc1c(Cl)cc(Cl)cc1/C=N/c1ncn[nH]1,37.8% (active)
15,CCC1(C)Cc2c(sc3[nH]c(=S)n(Cc4ccccc4)c(=O)c23)CO1 (centres undefined),66% (active)
16,Cc1cccc(NC(=S)NC(=O)c2ccc(Br)o2)c1,35.5% (active)

# Target: Inward rectifier potassium channel 2 (Mus musculus) (UniProt P35561)
# Assay: PubChem AID 2345;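 note: 0% = vehicle mean plus 3 SD and 100% = vehicle minus no-stimulus blank window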
# Conditions: HEK293 Kir2.1, FluxOR thallium flux fluorescence; at 10 µM; hits give high values
# Chain of Inward rectifier potassium channel 2 (Mus musculus) (P35561 whole entry, looked up): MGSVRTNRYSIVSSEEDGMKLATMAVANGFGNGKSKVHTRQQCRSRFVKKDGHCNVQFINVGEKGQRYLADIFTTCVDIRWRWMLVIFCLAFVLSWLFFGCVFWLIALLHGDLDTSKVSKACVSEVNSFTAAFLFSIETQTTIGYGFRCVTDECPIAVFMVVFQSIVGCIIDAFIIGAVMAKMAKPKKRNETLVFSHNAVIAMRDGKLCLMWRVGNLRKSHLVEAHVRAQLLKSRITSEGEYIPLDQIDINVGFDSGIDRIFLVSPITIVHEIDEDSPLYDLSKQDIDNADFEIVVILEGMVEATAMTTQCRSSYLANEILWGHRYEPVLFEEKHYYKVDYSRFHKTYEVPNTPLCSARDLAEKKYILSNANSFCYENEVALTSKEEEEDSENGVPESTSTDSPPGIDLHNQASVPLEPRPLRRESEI
row,SMILES,activity over 3SD threshold
1,Cc1[nH]n(-c2cccc(Cl)c2)c(=O)c1/C=N/n1c(C)nc2ccccc2c1=O,-35.9%
2,O=C(NCc1ccc2c(c1)OCO2)C12CC3CC(CC(C3)C1)C2,-47%
3,Cc1ccc(CS(=O)(=O)c2ncc(Cl)c(C(=O)Nc3nnc(C)s3)n2)cc1,-51.4%
4,CCn1c(O)c(N=NC2=NC(=O)CS2)c2cc(C)ccc21,-27.4%
5,Cc1cccc(NC(=O)CSC(N)=O)c1C,-46.1%
6,O=C(NCc1ccc2c(c1)OCO2)c1ccc(Cl)s1,-17.6%
7,Cc1ccc(NC(=O)C2CC2c2ccccc2)cc1 (centres undefined),-35.9%
8,N#Cc1c(-c2ccccc2)nc(SCc2cccc(C(F)(F)F)c2)[nH]c1=O,-39.2%
9,CCn1c2ccccc2c2cc(NC(=O)CNC)ccc21,-90%
10,CCOC(=O)c1c(NC(=S)NC)sc2c1CCCC2,-37.6%
11,Cc1cccc(NC(=O)c2nc(S(=O)(=O)Cc3ccccc3)ncc2Cl)c1,-36%
12,CC(NC(=O)Nc1ccccc1)c1ccccc1 (centres undefined),-35.8%
13,Cc1ccc(/C=N/NC(=O)c2cc3ccccc3cc2O)o1,-20.1%
14,CSc1nnc(NC(=O)c2nc(S(=O)(=O)Cc3ccc(C)cc3)ncc2Cl)s1,-50.4%
15,CC1=C/C(=N\OS(=O)(=O)c2ccccc2)C=CC1=O,-51.4%
16,O=C(Nc1ccc(Oc2ccccc2)cc1)c1ccco1,-25.3%

row,SMILES,activity over 3SD threshold
1,C/C(=N\NC(=O)c1ccoc1C)c1ccccc1O,-16.7%
2,CCc1ccc(NC(=O)C(=O)NNC(=O)c2cccs2)cc1,-22.9%
3,COc1cccc(NC(=O)C2C(c3ccccc3)C2(Cl)Cl)c1 (centres undefined),-29.8%
4,CS(=O)(=O)c1sc(C(=O)NC(=S)Nc2ccc(OC(F)(F)F)cc2)c2c1C=CCC2,-36.7%
5,CCOC(=O)c1sc(=S)n2c1[nH]c(=O)c1ccc(C(=O)OC)cc12,-43.9%
6,CCCc1nc2sc3c(c2c(=O)n1NC(=O)CCCl)CCCC3,-17.7%
7,CCn1c(=S)[nH]c2sc3c(c2c1=O)CCCCC3,-16.8%
8,S=C(NCc1ccc(Cl)cc1)NC12CC3CC(CC(C3)C1)C2,-9.25%
9,COc1ccc(NC(=O)/C(Cl)=C(/Cl)S(=O)Cc2ccc(C)cc2)cn1 (centres undefined),-44.7%
10,CCC1(C)Cc2c(sc3nnn(CC(=O)Nc4ccc(Cl)cc4)c(=O)c23)CO1 (centres undefined),-36.4%
11,FC(F)(F)c1cccc(NC(=S)Nc2cccc(Cl)c2)c1,-40.2%
12,COc1ccc(C(=O)Nc2ncc3c(n2)-c2ccccc2CC3)cc1,-29.6%
13,CC(NC(=O)Nc1cccc([N+](=O)[O-])c1)c1ccc2c(c1)OCO2 (centres undefined),-29.4%
14,Oc1c(Cl)cc(Cl)cc1/C=N/c1ncn[nH]1,-28.1%
15,CCC1(C)Cc2c(sc3[nH]c(=S)n(Cc4ccccc4)c(=O)c23)CO1 (centres undefined),10.5% (active)
16,Cc1cccc(NC(=S)NC(=O)c2ccc(Br)o2)c1,-35.5%
